Assay outcomes from PubChem.
Pf Dd2 growth = Plasmodium falciparum Dd2 growth inhibition. P. falciparum Dd2 growth, SYBR Green, 72 h. Potency, µM (doses to about 28.9 µM), without a hit: at the highest dose activity, negative = inhibition, actives largely listed as inhibitors. hit rate 4.3% among 120,000; active = well fitted inhibition curve with a large enough effect;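 also: plate controls were DMSO vehicle for no effect and reference drug for full effect; nearly all actives have a fitted effect of over 65% in size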
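Readout: SYBR Green fluorescence, 485 nm excitation, 535 nm emission, after ~16 h lysis at 37C. Before that, Dd2-infected red cells (2.5% hematocrit) grew 72 h with compound, 29 uM top final concentration.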
* = called active by the depositor; [ ] = another dose, or the depositor's remark. This excerpt belongs to a sample that is enriched for hits. Potency is read from the fitted curve at half-maximal effect.

Results for CCN(CC)C(=O)C[C@@H]1CCNC[C@@H]1Cc1cc(C(=O)OC)on1 ?
Pf Dd2 growth: 30%[44.1 µM]

Results for O=C(c1ccncc1)N1CC[C@H](c2nnc(-c3ccccc3)o2)C1 ?
Pf Dd2 growth: 2%[44.1 µM]

Results for Cc1ccccc1Nc1c(-c2ccc(Cl)s2)nc2cccc(C)n12 ?
Pf Dd2 growth: -19%

How did CC(C)OCc1cc(CN2CCN(c3ccccc3)CC2)c(O)c2ncccc12 do in these assays?
Pf Dd2 growth: 2.5µM*

Results for O=c1n(-c2ccc(Cl)cc2)nc2n1CCN(Cc1ccc(C(F)(F)F)cc1)C2 ?
Pf Dd2 growth: -19%

Results for CCOC(=O)c1c(C)sc(-c2c(-c3ccc(OC)c(F)c3)[nH]c3c2c(=O)[nH]c(=O)n3C)c1O ?
Pf Dd2 growth: 428%[5.79 µM]

How did COC(=O)c1c(NC(=O)c2cccc(OC)c2)sc2c1CCC(C(C)(C)C)C2 (stereo not drawn) do in these assays?
Pf Dd2 growth: -4%

How did COc1ccc(-c2cc(-c3ccc4c(c3)CNC4=O)cn3cncc23)cc1 do in these assays?
Pf Dd2 growth: 4.5µM*

How did CCCc1noc(-c2cccn3c(CNC(=O)c4ccc(C)cc4)nnc23)n1 do in these assays?
Pf Dd2 growth: 13µM*

What do the screens show for `CN(C)Cc1cc(C[C@@H]2C[C@H](N(C)C)C2(C)C)no1`?
Pf Dd2 growth: inactive

What do the screens show for `O=C(NC1CCCCC1)c1ccc2c(c1)N(Cc1cccc(F)c1)C(=O)c1ccccc1S2`?
Pf Dd2 growth: 10%

How did COCCN1Cc2[nH]nc(-c3cccc(C(F)(F)F)c3)c2CC1=O do in these assays?
Pf Dd2 growth: -7%[44.1 µM]

What do the screens show for `CCCNC(=O)N[C@@H]1C[C@H](Cn2cc(CN(C)C)nn2)[C@@H](O)[C@H]1O`?
Pf Dd2 growth: 17%[44.1 µM]

Results for COCc1cc(C)nc2c1C(=O)NC(c1ccc(Br)cc1)N2Cc1ccccc1 (stereo not drawn) ?
Pf Dd2 growth: 10µM*

Results for CC1CCC(NC(=O)C2(c3ccc(NS(C)(=O)=O)cc3)CCCCC2)CC1 (stereo not drawn) ?
Pf Dd2 growth: -19%

What do the screens show for `O=C(CN1CC2CC(C1)[C@H]1CCCC(=O)N1C2)NCc1ccccn1` (stereo partly drawn)?
Pf Dd2 growth: 7%

Results for COc1ccc(-c2nccn3cc(C(=O)NCCc4ccccn4)nc23)cc1 ?
Pf Dd2 growth: inactive

How did Cc1ccc(-n2c(SCC(N)=O)nc3c([nH]c4ccccc43)c2=O)cc1 do in these assays?
Pf Dd2 growth: inactive

How did Cc1cccc(C)c1OCC(=O)NCC1(N(C)C)CCCCC1 do in these assays?
Pf Dd2 growth: inactive

Results for Cc1nn(C)c(C)c1NC(=O)CC[C@H]1NC(=O)c2ccccc2NC1=O ?
Pf Dd2 growth: -24%

Results for Cc1ccc(-c2cccc(CN3C4CCC3CN(C(=O)c3ccncc3)C4)c2)c(C)c1 ?
Pf Dd2 growth: -21%

How did O=C(NCCc1noc(-c2ccncc2)n1)c1n[nH]c2c1CCCCCC2 do in these assays?
Pf Dd2 growth: inactive

Results for Cc1oc(-c2cccc(Cl)c2)nc1CN1CCOCC1 ?
Pf Dd2 growth: 2%

What do the screens show for `Cc1cccc(NC(=O)C2CCN(C(=O)c3nnn4cc(C)[nH]c(=O)c34)CC2)c1`?
Pf Dd2 growth: inactive

What do the screens show for `COc1ccc(CN2C(=O)[C@@H]3C[C@@H](CN3C3CCCC3)Oc3ccccc32)cc1`?
Pf Dd2 growth: 10µM*

What do the screens show for `COc1ccc(C(=O)N2C[C@@H](Oc3ccccc3)C[C@H]2C(=O)N2CCOCC2)cc1F`?
Pf Dd2 growth: 5%

Results for Cc1ccc(NC(=O)N2CCc3c(c4ccccc4n3C)C2)cc1 ?
Pf Dd2 growth: inactive

What do the screens show for `O=C1Nc2ccccc2CC12CCN(Cc1cccnc1)CC2`?
Pf Dd2 growth: -13%[44.1 µM]

How did Cc1ccc(C(=O)N2CCC3(CC2)NC(=O)N(c2ccc(F)cc2)N3)s1 do in these assays?
Pf Dd2 growth: inactive

Results for CCc1nnc(CN(C)C(=O)c2cnc(-c3ccc(C)cc3)[nH]c2=O)o1 ?
Pf Dd2 growth: 6%

How did COc1ccc(CN2CC3(CCN(S(=O)(=O)Cc4ccccc4F)CC3)C2=O)cc1 do in these assays?
Pf Dd2 growth: -1%

How did Cc1cccc(C(=O)Nc2c(-c3ccccc3)nc3cc(C)ccn23)c1 do in these assays?
Pf Dd2 growth: -4%

What do the screens show for `COc1ccc(-c2[nH]ncc2CN2CCCCCNC(=O)[C@@H]3CCC[C@@H]32)cc1`?
Pf Dd2 growth: inactive

Results for CCN(CC)c1cc(C)c2cc(NC(=O)c3cccc(OC)c3)ccc2n1 ?
Pf Dd2 growth: inactive

What do the screens show for `COc1cc2c(c(OC)c1)C(c1cc(OC)c(OC)c(OC)c1)CC(=O)N2` (stereo not drawn)?
Pf Dd2 growth: -26%

How did CCCc1nc(C(=O)N(C)Cc2cnn(-c3ccccc3C)c2)cs1 do in these assays?
Pf Dd2 growth: 2%

Results for Cn1cnc(S(=O)(=O)N2CCC(N3CC(OCC4CC4)C34CCOCC4)CC2)c1 (stereo not drawn) ?
Pf Dd2 growth: 1%

Results for Cc1ccsc1C(=O)N1CCC(c2noc(-c3cnccn3)n2)C1 (stereo not drawn) ?
Pf Dd2 growth: inactive[5.79 µM]

Results for CN(C)CCN1CC[C@H]2CN(S(=O)(=O)c3ccccc3)CC[C@H]2CC1=O ?
Pf Dd2 growth: -11%[44.1 µM]

What do the screens show for `O=C(CCC1N=C2c3ccccc3N=C(SCc3cccc(Cl)c3)N2C1=O)N1CCN(c2ccccc2)CC1` (stereo not drawn)?
Pf Dd2 growth: 11µM*

How did Cc1ccc(-c2nnc(Nc3cccc(Br)c3)c3ccccc23)cc1S(=O)(=O)N1CCN(C)CC1 do in these assays?
Pf Dd2 growth: 7.9µM*

How did CCOc1ccccc1NC(=O)C(=O)c1cc(C)n(-c2cccc(C)c2C)c1C do in these assays?
Pf Dd2 growth: 7.1µM*

What do the screens show for `O=C(c1noc2c1CCCC2)N1CCOc2ccc(CN3CCN(c4ccccn4)CC3)cc2C1`?
Pf Dd2 growth: -17%

Results for O=C(C1CC1)N1CC(F)(F)C[C@H]1c1nc(-c2ncccn2)no1 ?
Pf Dd2 growth: 15%

Results for CN1C(=O)C2(CCN(C(=O)c3ccccc3)C2)c2ccccc21 (stereo not drawn) ?
Pf Dd2 growth: -15%[44.1 µM]

How did Cc1ccc(C(=O)NC2CCN(C(=O)N3CC4CC(C3)[C@H]3CCCC(=O)N3C4)CC2)cn1 (stereo partly drawn) do in these assays?
Pf Dd2 growth: -24%

How did COc1ccc(C(=O)N[C@@H]2CN(c3ncccn3)C[C@H]2CN(C)C)c(OC)n1 do in these assays?
Pf Dd2 growth: -5%

What do the screens show for `COc1ccc(C2(C(=O)N3CCC(n4cc(-c5nc(C)no5)nn4)CC3)CC2)cc1`?
Pf Dd2 growth: 3.2µM*

How did C=CCNC(=O)C1CC(c2cccc(C)c2)CN(C(=O)NCCCC)C1 (stereo not drawn) do in these assays?
Pf Dd2 growth: -25%

What do the screens show for `COc1ccc(C(=O)N2CCCCCNC(=O)[C@@H]3CCC[C@@H]32)cc1F`?
Pf Dd2 growth: 7%

Results for Cc1nnc([C@@H]2CC(F)(F)CN2C(=O)c2c(C)noc2C)o1 ?
Pf Dd2 growth: 32%

How did Cc1ccc(Nc2nc(C)c(NC(=O)c3ccc(C)cc3)c(Nc3ccc(C)cc3)n2)cc1 do in these assays?
Pf Dd2 growth: 8.9µM*

What do the screens show for `CC1=C[C@@H](CNC(=O)c2ccccn2)[C@H](C(C)C)C[C@H]1CC(=O)N1CCN(C)CC1`?
Pf Dd2 growth: 11µM*

What do the screens show for `Cc1cc(Cl)ccc1S(=O)(=O)N1CCN(C2CCN(CCC(C)C)C2=O)CC1` (stereo not drawn)?
Pf Dd2 growth: -28%
